In the library only some 3.7% were active in any assay of this set; here they are far more common.
Ecoli rRNA inh = selective bacterial rRNA inhibition in E. coli. E. coli WT GFP vs humanized-ribosome RFP mutants, fluorescence, 24 h; active compounds read low; DMSO median 0, no signal -100. hit rate 1.6% among 350,000. GFP signal change (wild-type ribosome), % (no concentration beside the values). AID 720706;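 active = significant combined selectivity score with lowered wild-type GFP, culture density cut under 30%, mutant RFP and density less affected; inactive = any of these conditions unmet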
MITF TRPM1 HTS = activators of MITF-driven TRPM1 promoter activity in SK-MEL-5 cells | hit rate 0.75% among 300,000 | SK-MEL-5 TRPM1-promoter luciferase, 24 h; % of positive control, neutral wells = 0 | activation, % at 12.5 µM;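 active = mean activation of at least 80% with every replicate also reaching 80%; inconclusive = mean reaches 80% but some replicate falls short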;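 also: 0% = neutral control wells and 100% = parthenolide positive control wells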
MLL AF4-AF9 inh = inhibitors of human MLL-AF4/AF9 interaction. hit rate 0.47% among 350,000. AlphaScreen, biotin-AF4 peptide binding to FLAG-AF9. P42568. inhibition, % at 10 µM. AID 651704;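 active = every replicate reaching a set inhibition limit, whatever the replicate mean, cut at about 25% in these data; inconclusive = mean inhibition reaches that limit but some replicates miss it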;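 also: 0% = plate neutral control median and 100% = total signal loss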
Target sequence (P42568 whole entry, looked up): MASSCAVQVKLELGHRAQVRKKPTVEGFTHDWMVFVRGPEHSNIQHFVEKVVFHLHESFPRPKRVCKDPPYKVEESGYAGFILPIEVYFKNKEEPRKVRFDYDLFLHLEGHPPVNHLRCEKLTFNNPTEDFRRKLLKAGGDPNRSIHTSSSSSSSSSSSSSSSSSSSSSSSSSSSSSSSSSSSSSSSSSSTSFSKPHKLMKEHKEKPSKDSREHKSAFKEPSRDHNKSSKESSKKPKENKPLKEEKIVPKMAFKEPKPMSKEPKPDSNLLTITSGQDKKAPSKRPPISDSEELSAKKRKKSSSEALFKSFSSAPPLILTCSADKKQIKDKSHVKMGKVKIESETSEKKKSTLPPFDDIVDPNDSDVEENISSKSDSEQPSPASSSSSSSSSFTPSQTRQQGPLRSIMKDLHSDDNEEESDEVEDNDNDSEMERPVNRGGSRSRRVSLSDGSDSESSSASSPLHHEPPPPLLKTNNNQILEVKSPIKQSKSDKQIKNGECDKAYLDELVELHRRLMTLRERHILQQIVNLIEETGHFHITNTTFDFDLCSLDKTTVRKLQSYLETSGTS
esBAF inh = blocks esBAF chromatin remodeling in mouse ES cells; Bmi1-luciferase knock-in reporter, 24 h; 100% = twice the neutral-well signal; reporter increase, % at 12.5 µM; hit rate 2% among 350,000; in the data active = activation above about 40%; inconclusive = no clear call, values can overlap the other calls;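 also: 0% = median of the plate's neutral control wells and 100% = double that signal; a rise in the Bmi1 reporter signal indicates esBAF inhibition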
Wnt bcat act = activators of Wnt/beta-catenin signaling; AID 743398; hit rate 1.2% among 300,000; Wnt/beta-catenin reporter cell assay, activator, plate reader; activation, % at 9.35 µM; in the data active = activation above about 30%, passing the limit was not always enough; inconclusive = no clear call, values can overlap the other calls;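 also: 0% = neutral control wells and 100% = positive control wells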
Numbers without * were called inactive; ? = inconclusive; · = no result given.

SMILES	Ecoli rRNA inh	MITF TRPM1 HTS	MLL AF4-AF9 inh	esBAF inh	Wnt bcat act
COc1ccc2nc(NC(=O)Nc3ccccc3OC)sc2c1	0.2	32.0	-0.2	·	12.2
COCC(=O)Nc1c(C(=O)Nc2cccc(OC)c2)oc2ccccc12	4.3	97.4*	·	26.1	?
COc1ccc(OC)c(Cc2nnc(CCC(=O)N3CCCCCC3)o2)c1	8.2	27.5	-1.4	52.4*	2.4
CC(C)C(NS(=O)(=O)c1cccc2nsnc12)C(=O)NCc1ccco1 (stereo not drawn)	8.2	-5.0	4.5	-6.6	3.4
Cc1onc(-c2ccccc2)c1C(=O)NC(=S)NNC(=O)c1ccncc1	-36.5*	-8.0	5.4	·	-1.3
Oc1c(CN2CCOCC2)cc(CN2CCOCC2)cc1CN1CCOCC1	13.1	16.6	-2.6	-10.2	-6.3
CC(CNC(=O)Cn1cnc2c(NCc3ccccc3)ncnc21)c1ccccc1 (stereo not drawn)	14.6	13.7	-1.2	-4.9	-4.0
CCOC(=O)c1ccc(NC(=O)C2C3CCCCC32)cc1 (stereo not drawn)	-4.0	82.2*	-1.8	?	2.7
Cc1cccc(Cc2nnc(CCC(=O)N3CCCCC3c3nccs3)o2)c1 (stereo not drawn)	-4.8	8.8	0.2	·	-1.1
C[C@@H]1CN([C@H](C)CO)C(=O)Cc2cc(NS(=O)(=O)c3cccs3)ccc2O[C@H]1CN(C)S(=O)(=O)c1ccccc1	-0.9	·	1.3	-1.0	·
COc1ccc(NC(=O)C(=S)NC2CCCCC2)cc1	-3.9	69.1	-0.1	35.8	39.2*
CCOC(=O)C1=C(COC(=O)c2cccc(Br)c2)NC(=O)NC1C (stereo not drawn)	8.8	-7.8	-1.5	-4.4	-3.7
CC(C)N(C)C1CCN(C(=O)Nc2ccc(Cl)cc2)CC1	·	8.3	·	-0.1	·
O=C(O)/C(=C\c1ccc2ccccc2c1)c1cccc2ccccc12	-47.0*	-1.3	4.9	·	2.1
CCCNC(=O)N1CC2(CCN(C(=O)C3CCC3)CC2)c2c([nH]c3cc(OC)ccc23)[C@@H]1CO	-0.9	·	43.8*	·	·
O=C(/C=C\c1ccc(-c2ccccc2)o1)c1ccccc1	·	33.0	·	·	36.9*
CN(C)C(=O)c1ccc(-c2ccc([C@@H]3[C@@H](CO)N4CCCCN(S(C)(=O)=O)C[C@H]34)cc2)cc1	4.5	·	30.4*	·	·
N#C[C@@H]1[C@H](c2ccc(C#CC3CCCCC3)cc2)[C@@H](CO)N1C(=O)c1cccc(F)c1	-4.1	·	-11.4	-29.1	·
FC(F)Sc1ccc(Nc2ncnc3nc[nH]c23)cc1	·	94.9*	·	-2.7	·
C[C@@H]1CN([C@@H](C)CO)C(=O)Cc2cc(NC(=O)Nc3cccc4ccccc34)ccc2O[C@@H]1CN(C)C(=O)Nc1ccc(F)cc1	-3.4	·	1.9	2.1	·
CC(/C=N/NC(=O)c1cccc(F)c1)=C\c1ccccc1	-28.6	44.0	0.0	6.9	39.6*
CCCNC(=O)c1oc2ccc3c(c2c1C)C=CC(C)(C)O3	-31.9	105.0*	8.2	55.6*	38.4*
Cc1csc2c(N3CCN(C(=O)Nc4ccccc4)CC3)ncnc12	-27.9*	7.7	·	11.3	1.0
Cc1ccc(CCNC(=O)C2CC(c3ccccc3[N+](=O)[O-])=NO2)cc1 (stereo not drawn)	-28.3	-4.5	-14.3	-1.0	-0.2
O=C(NC(c1ccc(Cl)cc1)c1cc(Cl)c2cccnc2c1O)c1cccnc1 (stereo not drawn)	·	-41.1	·	·	3.5
SMILES	Ecoli rRNA inh	MITF TRPM1 HTS	MLL AF4-AF9 inh	esBAF inh	Wnt bcat act
C/C(=C\c1ccc(N)cc1)c1nc2ccccc2[nH]1	-1.9	?	6.9	63.7*	1.9
O=C(Nc1ccc(O)cc1)c1cc2ccccc2c(=O)s1	-21.9	99.5*	-1.3	48.9*	0.2
Cc1cc2c(C)nc(-c3ccccc3)nc2o1	·	77.4	·	·	48.5*
Cc1nnc(C)c2c(C)n(C(c3ccccc3)c3ccccc3)c(C)c12	-9.3	4.5	30.2*	-4.3	-1.5
COc1ccc(NC(=O)Nc2ccccc2F)cc1	20.9	71.7	-5.5	31.5	24.6
COc1cccc(-c2ccc3c(c2)[C@H]2[C@H](CCN2C(=O)CN2CCOCC2)[C@@H](CO)N3)c1	-2.9	·	-1.7	-5.8	·
O=c1oc2ccc(Br)cc2cc1-c1nc2ccccc2o1	17.4	6.9	-3.8	17.8	-2.5
O=C(NCc1cc(F)cc(F)c1)[C@@H]1[C@@H](CO)[C@@H]2Cn3c(cccc3=O)[C@H]1N2C(=O)Cc1ccccn1	1.7	·	-3.1	-1.1	·
O=C(NCCCN1CCN(c2cccc(Cl)c2)CC1)C1(S(=O)(=O)c2ccc(Cl)cc2)CC1	·	-0.6	·	-1.8	-3.6
COc1ccc(N=Cc2c(O)[nH]c3ccccc23)cc1	·	49.9	·	6.9	59.2*
COC(CNC(=O)c1ccc2c3c(onc13)-c1ccccc1C2=O)OC	·	·	4.1	·	70.7*
Cc1cc(Br)ccc1-n1[nH]c(C)c(C=Nc2cccc3nsnc23)c1=O	18.9	0.4	-1.9	7.4	·
COc1cc(OC)cc(C(=O)O/N=C(\N)c2ccccn2)c1	·	·	0.3	·	52.4*
Cn1cnc2cc(NC(=O)COc3ccccc3)ccc21	6.5	65.8	-3.9	42.7*	12.3
O=C(Nc1ccccn1)c1cccc(S(=O)(=O)N2CCCc3ccccc32)c1	-33.2	-11.2	3.6	4.7	-5.8
CCCCC(=O)Oc1c(S(=O)(=O)c2ccc(C)cc2)c(C)nn1C(C)(C)C	3.1	·	-5.0	-3.9	-1.2
CCOC(=O)C1=C(c2ccccc2)NC(N)=NC1c1ccc(OCc2ccc(Cl)cc2)c(OC)c1 (stereo not drawn)	-38.4	-36.7	26.6*	·	13.9
CN(C)CC#Cc1ccc([C@@H]2[C@H]3CN(CC4CC4)CCCCN3[C@H]2CO)cc1	12.6	·	26.3*	·	·
COc1ccc(-c2ccc([C@@H]3[C@@H](CO)N4C(=O)CN(C(=O)C5CCCC5)C[C@@H]34)cc2)cc1	-1.7	·	-2.4	·	·
O=C(CSc1ccc(-c2ccccn2)nn1)Nc1cccc(F)c1	-46.2	4.8	-0.4	21.2	3.0
c1cncc(-c2csc(NCc3ccco3)n2)c1	·	60.7	·	·	12.0
CC(C)C(=O)N1CCC1(C)C(=O)Nc1cc(-c2ccccc2)nn1C (stereo not drawn)	7.8	·	-2.2	49.9*	10.7
CCC1CCCCN1CCCNC(=O)c1ccc2c(c1)NC(=O)CS2 (stereo not drawn)	18.6	3.6	7.9	-4.0	1.0
C[C@@H]1CN([C@H](C)CO)C(=O)CCCn2nncc2CO[C@H]1CN(C)C(=O)Nc1ccc(C(F)(F)F)cc1	-54.4	·	-13.5	-1.8	·
O=[N+]([O-])c1ccc(NN=Cc2cccc(O)c2)nc1	-19.9	72.0	-1.6	30.0	-3.2
CN(C)c1cccc2c1c(NC(=O)Nc1ccc(F)cc1F)nn2C	10.5	·	-2.8	7.1	3.3
C/C(=N\NC(=O)c1ccccc1)c1ccccc1F	8.7	47.3	-3.6	19.7	56.8*
C[C@@H]1CN([C@H](C)CO)C(=O)c2cc(C#CCN(C)C)cnc2O[C@H]1CN(C)Cc1ccncc1	-1.2	·	-0.9	-2.9	·
Cc1onc(-c2c(Cl)cccc2Cl)c1-c1nc2cc(Cl)ccc2c(=O)o1	-33.8*	·	-2.5	6.5	-3.5
COc1ccc(CN(CC(O)COCc2ccccc2)S(=O)(=O)c2ccccc2Br)cc1OC (stereo not drawn)	-20.8*	10.4	0.0	-4.1	-5.5
